From ChEMBL document CHEMBL3988442, “University of Dundee, Small-Polar-MMV Screening Library” (2021) come the findings set out here.

Structures are written as SMILES. In all, about 48,000 compounds went through this assay and about 13,000 (27%) showed an effect of 50% or more. Some of the results follow.

This assay deals with Wolbachia pipientis. As to the kind of experiment: Anti-Wolbachia Cell-Based Screen. It counts as functional. Further details: scale not given: in the data most compounds retested in dose-response had high values. The following applies: 5 µM.
In the case of `CC(=O)NCCNc1nccc(CCC(F)(F)F)n1`, the “Percent Effect” value was -2.049%.

As for `Cc1n[nH]c(C)c1CCC(=O)NCC1CCCN(C2CCCC2)C1` (stereo not given), the “Percent Effect” value came to 80.33%.

`CCOC(=O)CN1CCC2(CC1)CC(=O)c1ccc3ccccc3c1O2`: the “Percent Effect” value is 117.9%.

`CCS(=O)(=O)Nc1ccc2[nH]c(C3CCC3)nc2c1`: the “Percent Effect” value is reported as 5.664%.

With `CC(C)NC(=O)Nc1ccc(CNCc2ccc(OC(F)F)cc2)cc1`, the “Percent Effect” value came to 126.1%.

Regarding `CC(C)Nc1ccnc(-c2ccnc3c2ccn3C)n1`, the “Percent Effect” value was -57.68%.

As to `c1ccc(-c2nc(CN3CCCC(Cn4cncn4)C3)co2)cc1` (stereo not given), the “Percent Effect” value worked out at 5.722%.

Regarding `CC(C)N(Cc1ccc(C#N)cc1)Cc1nnsc1Cl`, the “Percent Effect” value is on record as -0.2197%.

Take `CNC(=O)c1ccc(S(=O)(=O)NCCc2ccccn2)cc1`: the “Percent Effect” value is -1.31%.

For the molecule `O=c1[nH]c(C2CCOC2)nc2ccc(Cl)cc12` (stereo not given), the “Percent Effect” value is listed as -0.06581%.

Turning to `CCc1ncc(C(=O)N2CCOCC2CC(=O)c2ccccc2)s1` (stereo not given), the “Percent Effect” value amounted to -7.731%.

Consider `c1ccc(-c2nnc3sc(CCN4CCCC4)nn23)cc1`, for which the “Percent Effect” value turned out to be 117%.

Turning to `CCN(C)Cc1cccc(CNC(=O)CSCc2ccncc2)c1`, the “Percent Effect” value amounted to 124.3%.

`Cc1cnc(N2CCC3(CC2)CN(c2ccsc2)C(=O)CO3)nc1.O=C(O)C(F)(F)F`: the “Percent Effect” value was 15.19%.

Turning to `CC(C)NC(=O)NCc1ccc(C(=O)NC(C)Cn2cccn2)cc1` (stereo not given), the “Percent Effect” value is recorded as 146.4%.

For the molecule `O=C(CSC1=NS(=O)(=O)c2cc(F)ccc2N1)Nc1ccc(Cl)c(Cl)c1`, the “Percent Effect” value is recorded as 112.6%.

In the case of `N[C@@H]1c2ccccc2C2(CCN(C(=O)c3ccccc3O)CC2)[C@H]1O`, the “Percent Effect” value is recorded as 0.509%.

Turning to `CC(C)(C)CC(=O)N1CSCC1C(=O)NC1=NCCS1` (stereo not given), the “Percent Effect” value is listed as 6.289%.

As for `c1nc2c(c(N3CCOCC3)n1)CCNCC2`, the “Percent Effect” value is given as 91.19%.

For `CCn1nc(C(C)C)cc1C(=O)N1CCOc2ccc(OC)cc21`, the “Percent Effect” value is given as 10.42%.

`COc1c(F)cc(-c2cccc3c2OC(CN)C3)cc1F` (stereo not given): the “Percent Effect” value is given as 6.268%.

With `COc1ccc(CN2CCCCC2CNC(=O)OC(C)(C)C)cc1F` (stereo not given), the “Percent Effect” value was 23.02%.

Consider `CCc1sc(-c2nnc(CNCCn3cccn3)o2)cc1C`, for which the “Percent Effect” value is on record as -1.143%.

For `O=C1NCCN2CCN(C(=O)NCCc3ccccc3)CC12` (stereo not given), the “Percent Effect” value is on record as -9.412%.

For the molecule `O=C(O)C(F)(F)F.c1ncn(Cc2cn3c(n2)CN(CC2CCCC2)CC3)n1`, the “Percent Effect” value is reported as -2.888%.

As to `Cc1cc(C)n(Cc2cccc(C(=O)N(CCC#N)CCC#N)c2)n1`, the “Percent Effect” value is given as -7.761%.

Turning to `O=C(O)c1ccccc1-n1cc(CN2CCC(c3cc[nH]n3)C2)cn1` (stereo not given), the “Percent Effect” value was 122.2%.

As to `COc1cc(C(=O)NC(CC(=O)O)c2cccs2)cc(Cl)c1OC` (stereo not given), the “Percent Effect” value worked out at 14.71%.

For `CC(=O)NCc1nnn2c1CN(c1ncccn1)CCC2`, the “Percent Effect” value is given as 96.74%.

As for `O=C(CCC1CCCC1)N1CCC(O)(C(F)(F)F)C1` (stereo not given), the “Percent Effect” value is -0.53%.

`COc1ccc(-c2cc(C(=O)NCCn3ccnc3)n(C)n2)cc1`: the “Percent Effect” value is on record as 156.8%.

On to `Cc1ccc2c(ccn2CCC(=O)O)c1`, for which the “Percent Effect” value was found to be -5.722%.

Consider `O=C(c1ccoc1)N1CCC2(C1)CN(c1ncc(F)cn1)C2`, for which the “Percent Effect” value stood at 0.03212%.

In the case of `Cc1cc(C)nc(N2CC=C[C@@H]2C(=O)NCc2ccc3c(c2)OCO3)n1.Cl`, the “Percent Effect” value worked out at 87.31%.

On to `Cl.OC1(Cn2ccc3ncccc32)CCN(Cc2ccccc2F)CC1`, for which the “Percent Effect” value is 103.8%.

As for `O=S(=O)(NCC1COCCO1)c1ccc(C2CCCCC2)cc1` (stereo not given), the “Percent Effect” value is reported as -20.85%.

In the case of `Cn1cnnc1C1CCCN(C(=O)c2ccccn2)C1` (stereo not given), the “Percent Effect” value is 140.5%.

Turning to `COc1ccc(Cl)cc1NC(=O)CCC1CCCN(Cc2ncon2)C1` (stereo not given), the “Percent Effect” value was 23.91%.

Take `O=C(CCc1ccccc1)N1CCCCC1C1OCCO1` (stereo not given): the “Percent Effect” value was -4.281%.

With `CNCc1cn(CC2CCN(CC(C)(C)CN3CCCC3)CC2)nn1`, the “Percent Effect” value is recorded as -11.44%.

`O=C(O)C(F)(F)F.O=C(c1ccco1)N1CCCC2(CCN(c3nncs3)C2)C1` (stereo not given): the “Percent Effect” value was determined as 102.9%.

As for `C=Cc1cccc(CN2CCCn3nc(CNS(C)(=O)=O)cc3C2)c1`, the “Percent Effect” value is on record as 10.79%.

On to `CNC(=O)CN1CCN(C(=O)Nc2ccc(Cl)cc2F)CC1`, for which the “Percent Effect” value is 0.4531%.

Consider `CO[C@@H]1CN(C)S(=O)(=O)[C@@]12CCN(Cc1ccccc1)C2`, for which the “Percent Effect” value was 116.7%.

In the case of `Cc1cccnc1CN1CCN(Cc2ccc(-c3cc[nH]n3)o2)CC1`, the “Percent Effect” value is on record as 0.5837%.

As for `CCN(CC)c1ccc(NC(=O)NCC2CCOC2)cn1` (stereo not given), the “Percent Effect” value is reported as 10.55%.

In the case of `CS(=O)(=O)NCc1ncn2c1CN(C(=O)C1CCCO1)CCC2` (stereo not given), the “Percent Effect” value is 106.6%.

Regarding `CCN1CCN(c2ccc(F)cc2C(C)NCc2ccnn2C)CC1` (stereo not given), the “Percent Effect” value is given as -1.019%.

Consider `COc1cccc(N2CC3(CCN(c4cnccn4)C3)CC2=O)c1` (stereo not given), for which the “Percent Effect” value is recorded as -7.581%.

Regarding `COc1ccc(CN2CCCC(Nc3cccc(F)c3)C2)cc1O` (stereo not given), the “Percent Effect” value is recorded as -4.671%.

As to `CN1N=C(C(=O)N2CCCN(c3ncccc3C#N)CC2)CCC1=O`, the “Percent Effect” value is on record as -11.38%.

As for `Cc1noc(CCCC(=O)N2CCN(C)CC2c2ccccc2)n1` (stereo not given), the “Percent Effect” value was 7.741%.

With `Cc1ncsc1CCN(C)C(=O)c1ccc(Cn2cnnn2)cc1`, the “Percent Effect” value turned out to be -0.04633%.

For the molecule `COCCn1c2c(ccc1=O)CCN(C(=O)Cc1cccs1)CC2`, the “Percent Effect” value came to 99.02%.

As to `Fc1ccc(CN2CCC3(CC2)CCN(Cc2nccs2)CC3)cc1.O=C(O)C(F)(F)F.O=C(O)C(F)(F)F`, the “Percent Effect” value is recorded as 3.556%.

Regarding `CC(C#N)CN(C)Cc1cc(Cl)cc2cccnc12` (stereo not given), the “Percent Effect” value is reported as -4.416%.

Consider `O=C(CNC(Cn1cccn1)c1ccccc1)Nc1cnccn1` (stereo not given), for which the “Percent Effect” value is 104.7%.

For `CC(NC(=O)Cc1ccccc1F)C(=O)N1CCS(=O)(=O)CC1` (stereo not given), the “Percent Effect” value is -3.92%.

With `CC(NC(=O)c1cccc(CN2CCN(C)CC2)c1)c1nccs1` (stereo not given), the “Percent Effect” value was found to be 12.68%.

In the case of `COc1ccc(O[C@H]2COCCN(Cc3cccc4c3OCO4)C2)cc1`, the “Percent Effect” value was -9.045%.

For the molecule `Cn1ccnc1C(=O)NCCS(=O)(=O)c1ccc(C(C)(C)C)cc1`, the “Percent Effect” value is reported as 15.11%.

For `Cc1nn(C)c(NC(=O)C2SCCc3ccccc32)c1C` (stereo not given), the “Percent Effect” value came out at -51.32%.

As for `CC(NC(=O)C1CCN(C(=O)C2CC2)CC1)c1nncn1C(C)C` (stereo not given), the “Percent Effect” value is on record as -33.62%.

Take `CCC[C@H]1CN(C2CCOCC2)C[C@@H]1NC(=O)CCCn1ccnc1`: the “Percent Effect” value is on record as -3.438%.

Regarding `CCC(Nc1nc(CCN)nc2ccccc12)c1cccs1` (stereo not given), the “Percent Effect” value is listed as 21.59%.

In the case of `Cc1nc2c(c(NCc3ccccc3)n1)CCN(C(=O)NC(C)C)CC2`, the “Percent Effect” value is 7.807%.

With `CCN1CC2(CCCCN2C(=O)c2ccn(C)n2)CC1=O` (stereo not given), the “Percent Effect” value is reported as -5.146%.

For `CCN1CC(C(=O)N2CCc3cc(C(N)=O)n(C)c3C2)CCC1=O` (stereo not given), the “Percent Effect” value was determined as -10.45%.

On to `CN(CCc1ccccn1)C(=O)Nc1cccnc1N1CCCC1`, for which the “Percent Effect” value is -10.3%.

For `CCOC(=O)CC1CCCCN1C(=O)c1cc(=O)[nH]c(=O)[nH]1` (stereo not given), the “Percent Effect” value worked out at 3.722%.

On to `Cc1ccccc1CSc1nc(=O)n(CCO)c2c1CCC2`, for which the “Percent Effect” value was 18.09%.

As to `CC(O)(CNC(=O)c1cccnc1-n1cccn1)c1ccco1` (stereo not given), the “Percent Effect” value was determined as 109%.

In the case of `CCN(CC)c1ccc(-c2nc(-c3cccc(OC)c3OC)no2)cn1`, the “Percent Effect” value is -1.328%.

With `Cc1nc(CCC(N)=O)cc(C2CCNCC2)n1`, the “Percent Effect” value was 77.84%.

In the case of `CCc1nc(CN2CCN(C(=O)COCc3ccccc3)CC2)no1`, the “Percent Effect” value was 16.69%.

Turning to `CN1CCC(NCC(O)c2cccc(OCc3ccccc3)c2)CC1` (stereo not given), the “Percent Effect” value was 116.6%.

As for `CN(Cc1ccco1)C(=O)CN1CCCCC1Cn1cncn1` (stereo not given), the “Percent Effect” value was -0.1414%.

On to `NC(=O)CC1CCCCN1C(=O)c1ccc2cc[nH]c2c1` (stereo not given), for which the “Percent Effect” value came out at -8.838%.

Regarding `Cc1cc(CN2CCCC2)cc(Oc2ccc3c(c2)CC(CN)O3)c1` (stereo not given), the “Percent Effect” value is recorded as 4.792%.

For `COc1c(C2CCCN2Cc2cn3ccsc3n2)c(C)nn1C` (stereo not given), the “Percent Effect” value is given as 3.624%.

Turning to `COc1cccc(CN(C)C(=O)CN2CCN(CCO)CC2)c1`, the “Percent Effect” value was -4.711%.

As to `CCC(NC(=O)c1nn(C)cc1C(=O)O)c1ccc(C)cc1C` (stereo not given), the “Percent Effect” value came to 113.8%.

On to `NS(=O)(=O)c1ccc(NCc2ccccc2)cc1C(F)(F)F`, for which the “Percent Effect” value was 11.93%.

As to `CN(C(=O)CN1CCCC1=O)C1CCCN(C2Cc3ccccc3C2)C1` (stereo not given), the “Percent Effect” value was -3.019%.

Consider `Cc1cc(N2CCC(CO)(CC3CCCCO3)CC2)c2ccccc2n1` (stereo not given), for which the “Percent Effect” value was determined as -1.662%.

In the case of `Cn1cc(CNCCC(=O)NCc2ccccc2)c(-c2cccnc2)n1`, the “Percent Effect” value is given as -3.655%.

Take `Cc1cc(NCc2ccc(N3CCNC(=O)C3)cc2)nc(C)n1`: the “Percent Effect” value is 3.077%.

For `COc1cc(-c2cnnc(NCCCOC(C)C)n2)cc(OC)c1OC`, the “Percent Effect” value stood at 29.72%.

Take `Cc1ccc2nc3n(c2c1)[C@@H](CNCc1nccs1)COC3`: the “Percent Effect” value came out at -1.407%.

Regarding `CCCN1CCC(c2nc3ccc(-c4cccc(F)c4)cn3n2)CC1.O=C(O)C(F)(F)F`, the “Percent Effect” value was found to be 109.7%.

Take `CCc1ccc(C(=O)N(c2cccnc2)C(C)C)cc1S(C)(=O)=O`: the “Percent Effect” value is -4.905%.

With `CCc1noc(CCCC(=O)Nc2cc(C(F)(F)F)c[nH]c2=O)n1`, the “Percent Effect” value was 7.764%.

As for `COC[C@@]12CCO[C@@H]1CCN(Cc1sccc1C)C2.O=C(O)C(F)(F)F`, the “Percent Effect” value is on record as 9.781%.

With `COCCOc1ccc(NC(=O)C2CC(=O)N(CC3CC3)C2)cn1` (stereo not given), the “Percent Effect” value was found to be 88.01%.

In the case of `Cc1ncc2c(n1)CN(CCCc1nc3ccccc3o1)CC2`, the “Percent Effect” value is recorded as -1.914%.
